# Screening data from PubChem.
# Rows were chosen to be rich in hits. Some 27% of all compounds tested hit in one or more screens of this group.
# CYP2C19 inh = inhibitors of human CYP2C19 | CYP2C19 Supersomes, luciferin-H EGE luminescence, 30 min | inhibition, % at 5 µM | 21% of 96,000 active;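 active = CYP2C19 inhibition above a set limit at 5 µM in the primary screen, cut at about 50% in these data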;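 note: plate controls were negative control wells for no effect and 2.5 mM tranylcypromine positive control for full effect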
# CYP2C19 activ = activators of human cytochrome P450 2C19 | recombinant CYP2C19, luciferin-H EGE luminescence; active compounds read high; 0 = fully inhibited enzyme, 1 = untreated enzyme | activation factor at 5 µM | 96,000 tested, under 10 active;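 active = activation factor of at least 2 at 5 µM in the primary screen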;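 note: 0 = wells with 2.5 mM tranylcypromine and 1 = vehicle-only wells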
# CYP2C9 inh = human CYP2C9 inhibition | AID 777 | inhibition, % at 5 µM | CYP2C9 Supersomes, luciferin-H conversion, luminescence | 20% of 96,000 active | P11712;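 active = blocking of liver enzyme CYP2C9 beyond about 50% at 5 µM, limit read from the data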
# Target sequence (P11712 whole entry, looked up): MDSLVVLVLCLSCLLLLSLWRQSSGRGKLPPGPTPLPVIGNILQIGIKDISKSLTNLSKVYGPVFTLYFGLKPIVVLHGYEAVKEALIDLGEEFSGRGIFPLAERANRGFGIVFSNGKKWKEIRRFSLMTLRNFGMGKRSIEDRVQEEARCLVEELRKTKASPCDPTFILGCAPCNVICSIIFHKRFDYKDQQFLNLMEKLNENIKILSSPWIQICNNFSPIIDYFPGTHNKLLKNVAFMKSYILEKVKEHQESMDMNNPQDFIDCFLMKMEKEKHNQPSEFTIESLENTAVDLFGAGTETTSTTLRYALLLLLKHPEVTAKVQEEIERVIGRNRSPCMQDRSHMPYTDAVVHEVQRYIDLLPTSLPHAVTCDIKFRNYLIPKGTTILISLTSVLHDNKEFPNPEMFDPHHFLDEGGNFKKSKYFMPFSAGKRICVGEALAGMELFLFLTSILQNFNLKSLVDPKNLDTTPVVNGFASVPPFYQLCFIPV
# sEH act = activators of human soluble epoxide hydrolase | purified human sEH enzymatic activity, activator screen | activation, % at 2 µM | 0.04% of 91,000 active; in the data active = activation above about 37%
# CYP2C9 activ = activators of human CYP2C9; P11712; 1.4% of 96,000 active; recombinant CYP2C9, luciferin-H conversion, luminescence; active compounds read high; factor 1 = untreated enzyme, 0 = blocked; AID 1024; activation factor at 5 µM;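 active = activation factor of 2 or more for CYP2C9 at a 5 µM dose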;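 note: 0 = sulfaphenazole-blocked wells and 1 = vehicle-only wells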
# sEH inh = soluble epoxide hydrolase (human) inhibition. recombinant human sEH enzymatic activity assay. inhibition, % at 2 µM. 0.34% of 91,000 active; in the data active = inhibition above about 80%
# * hit, by the source's call; nt = not tested or not shown.
SMILES,CYP2C19 inh,CYP2C19 activ,CYP2C9 inh,sEH act,CYP2C9 activ,sEH inh
Cc1cc(NC(=O)CCn2c(=O)sc3ccccc32)no1,nt,nt,nt,0,nt,4
CC(C)c1cc(NC(=O)CSc2nnc(-c3ccccc3F)n2C)on1,40,0.6,58*,nt,0.4,nt
Cc1ccc(OCc2nnc(SCC(=O)C(C)(C)C)n2Cc2ccco2)cc1,20,0.8,74*,-9,0.3,7
C#CCOC(=O)c1ccccc1C(=O)N(CC)CC,8,0.9,4,3,1,-3
CCCCCCCCCOC(=O)C(CC(=O)O)N1CCOCC1 (stereo unspecified),4,1,77*,10,0.2,-8
COc1ccc(N2CCN(Cc3nc4c(c(=O)n(C)c(=O)n4C)n3Cc3cccc(C)c3)CC2)cc1,14,0.9,16,nt,0.8,nt
CC(C)N(Cc1nc(-c2ccccc2)no1)S(=O)(=O)c1ccccc1,58*,0.4,68*,-8,0.3,8
Cc1nc2c(C(=O)NCCc3ccccc3)c[nH]n2c(=O)c1Cl,-3,1,64*,0,0.4,-2
Fc1ccc(CN2CCSCC2)cc1Br,84*,0.2,16,nt,0.8,nt
Cc1ccc(C)c2[nH]c(=O)c(CN(Cc3ccco3)C(=O)Nc3ccccc3)cc12,26,0.7,40,-13,0.6,12
O=C(Nc1cccc(C(F)(F)F)c1)C1CCN(S(=O)(=O)c2cnc[nH]2)CC1,55*,0.5,82*,nt,0.2,nt
Cc1cccc(-c2nc(CS(=O)CC(=O)N3CCc4ccccc4C3)c(C)o2)c1 (stereo unspecified),7,0.9,42,-12,0.6,12
O=C(O)CSc1nnnn1-c1ccccc1,6,0.9,3,5,1,-2
c1ccc(Cc2nn3c(COc4ccccc4)nnc3s2)cc1,66*,0.3,32,-10,0.7,10
COc1ccc(N2CCN(C(=O)CC(NC(N)=O)c3cccc(Oc4ccccc4)c3)CC2)cc1 (stereo unspecified),64*,0.4,39,2,0.6,-2
CCOC12NC(=O)CC(=O)N1C(c1ccccc1)=CS2 (stereo unspecified),26,0.7,20,nt,0.8,nt
CC(C)(C)c1ccc(S(=O)(=O)CCc2ccccn2)cc1,68*,0.3,20,7,0.8,-5
CCn1c(SCC(=O)c2cc(C)n(CC3CCCO3)c2C)nc2ccccc21 (stereo unspecified),76*,0.2,2,-6,1,5
O=C(CSc1nc(-c2ccco2)cc(C(F)(F)F)n1)N1CCCc2ccccc21,nt,nt,nt,-2,nt,-2
COc1ccccc1OCCn1c(C(C)O)nc2ccccc21 (stereo unspecified),85*,0.1,7,-2,0.9,3
Cn1c(=O)n(CC(=O)Nc2cccnc2)c2ccccc21,nt,nt,nt,2,nt,1
COc1ccc(S(=O)(=O)N(CC(=O)NC(C)C)Cc2ccccc2)cc1,52*,0.5,50*,3,0.5,-5
CC(C)OC(=O)c1cccnc1SCc1cc(=O)n2ccccc2n1,32,0.7,52*,nt,0.5,nt
COc1ccccc1CNc1nc2nc(C)cc(=O)n2[nH]1,6,0.9,17,5,0.8,-2
CCOc1cc(Br)ccc1S(=O)(=O)NCc1ccccc1,71*,0.3,-45,7,1.5,-4
SMILES,CYP2C19 inh,CYP2C19 activ,CYP2C9 inh,sEH act,CYP2C9 activ,sEH inh
O=C(CN1C(=O)COc2ccccc21)c1cccc(Cl)c1,99*,0,93*,nt,0.1,nt
CCn1nc(C(=O)Nc2cccc3ccccc23)c(Cl)c1Cl,35,0.6,12,14,0.9,-13
COc1cccc(C2C=C(c3cccs3)Nc3ncnn32)c1OC (stereo unspecified),43,0.6,56*,0,0.4,1
O=c1c2c(nc3c(-c4cccc5ccccc45)c[nH]n13)CCC2,7,0.9,69*,6,0.3,-6
CCCNC(=O)C1CCN(S(=O)(=O)c2ccc(-c3nn[nH]n3)cc2)CC1,41,0.6,83*,0,0.2,1
Cc1ccc(S(=O)(=O)N2CCN(S(=O)(=O)N3CCOCC3)CC2)c(C)c1,49,0.5,-37,-3,1.4,1
COc1ccc(N2CCN(CC(=O)Nc3ccc(-n4cnnn4)cc3)CC2)cc1,nt,nt,nt,-3,nt,3
O=C1CC(N(O)c2ccccc2)C(=O)N1c1cc(Cl)cc(Cl)c1 (stereo unspecified),23,0.8,-51,7,1.5,-5
COc1ccc(CCC(=O)Nc2ccc3c(c2)OCCO3)cc1,6,0.9,32,-16,0.7,15
CCc1nnc(NC(=O)CSc2nnc(-c3c[nH]c4ccccc34)n2CCOC)s1,15,0.9,39,7,0.6,-6
CN(Cc1nc(-c2ccncc2)no1)S(=O)(=O)c1ccc(Cl)cc1,96*,0,93*,-5,0.1,3
CCc1nnc(NC(=O)CSc2nnc(-c3ccccc3NC(=O)c3ccccc3)o2)s1,11,0.9,51*,-8,0.5,9
COc1ccc(N(CC(=O)Nc2ccc3c(c2)OCO3)S(=O)(=O)c2ccccc2)c(OC)c1,99*,0,99*,-9,0,8
Cc1cc(NC(=O)c2noc3c2CCCC3)no1,-10,1.1,-12,nt,1.1,nt
CC(=O)NCCc1ccc(S(=O)(=O)Nc2cccnc2)cc1,19,0.8,5,-4,1,7
Cc1sc2nc(SCc3nc(-c4cccs4)no3)n(-c3ccccc3)c(=O)c2c1C,20,0.8,66*,-6,0.3,9
COC(=O)C(NC(=O)c1ccc(Cl)cc1)(Nc1nc(C)cs1)C(F)(F)F (stereo unspecified),74*,0.3,17,-6,0.8,8
Cn1c(C(=O)N2CCCc3ccccc32)cc2sccc21,71*,0.3,31,6,0.7,-5
O=S(=O)(c1ccccc1)c1cnc(-c2cccnc2)nc1-c1ccccc1,8,0.9,13,-14,0.9,12
CCCc1cc(=O)[nH]c(SCC(=O)Nc2ccc(OC(F)F)cc2)n1,36,0.6,1,-5,1,7
O=C(Nc1nc2cc(Cl)ccc2s1)C1CCCN(S(=O)(=O)c2cccc3cccnc23)C1 (stereo unspecified),7,0.9,-106,-19,2.1*,18
CCCCCC(=O)NC(=S)Nc1ccc(N2CCCCC2)c(Cl)c1,2,1,14,-6,0.9,6
Cc1ccc(C(=O)Nc2nccs2)cc1S(=O)(=O)N1CCCCC1,66*,0.3,68*,nt,0.3,nt
COc1cc(C(=O)O)cc(Br)c1OC1CCCC1,-17,1.2,-24,-2,1.2,2
O=C(COC(=O)CCC(=O)c1cccs1)Nc1cc(S(=O)(=O)N2CCOCC2)ccc1Cl,46,0.5,80*,-8,0.2,10
